Each structure is given as a SMILES string.

This test is described as follows: binders from COS7 lysate, DM2A8 probe, primary screen, torsin A project, cell lysate, small-molecule microarray, fluorescence 635/667 (AID 1065). Particulars: higher = more signal, COS7 lysate expressing mutant human TOR1A.
For the molecule `CC1CC/C=C\[C@H]2OC34C=CCN(C(C)(C)C)C(=O)[C@H]3N(CCCCCO)C(=O)[C@@H]4C2C(=O)O1` (stereo not given in full), the composite z-score was -0.688. Then `COc1cc(NN2C(C(O)c3cc(OC)c(OC)c(OC)c3)C=CC3C(=O)N(C)C(=O)C32)cc(OC)c1OC` (stereo not given), with 0.427; and `[N-]=[N+]=NCc1ccccc1[C@H]1OC(c2ccc(OCCCO)cc2)=N[C@@]1(Cc1ccccc1N=[N+]=[N-])C(=O)NCC(O)CO` (stereo not given in full), with 0.651. Then `C=C(COC)/C(=C/C[C@H](OC(=O)c1ccncc1)c1ccccc1OCCO)c1cc(C(=O)OC)ccc1OC`, with 0.562; and `CC(C)=C1C(=O)C(c2ccccc2)=C2CN3C(=O)N(CCc4ccccc4)C(=O)[C@]3(Cc3ccc(C(F)(F)F)cc3)[C@H]21`, with -0.192. Then `NCCCCCCNC(=O)[C@@H]1C[C@@H]2C(=O)N[C@@H](CCCCN)C(=O)N2[C@@H]1c1ccc(O)cc1`, with 0.301.

Molecule `CC(C)[Si](C#CCCCC#N)(O[C@H](c1ccccc1)c1cn(Cc2ccccc2)nn1)C(C)C` displayed a composite z-score of 0.704. Then `CC(C)c1ccc(NN2C(C(O)c3ccc(C#N)cc3)C=CC3C(=O)N(c4ccccc4)C(=O)C32)cc1` (stereo not given), with 0.0853. Then `COC(=O)[C@]1(CCS(=O)(=O)c2ccccc2)N=C(c2ccc(OCCCO)cc2)O[C@@H]1c1ccccc1N=[N+]=[N-]`, with 0.619. As for `C=C[C@H](C)[C@H](OC(=O)Nc1ccc(SC)cc1)c1ccc(OCCO)cc1`, the figure is 1.18; as for `Cc1ccc(S[C@]2(C(=O)NCC(F)(F)F)CC(=O)N(Cc3cc(C(F)(F)F)cc(C(F)(F)F)c3)[C@@H]2c2ccc(CO)cc2)cc1`, -1.74; as for `O=C1OCCC=C[C@H]2OC34C=CCN(c5ccc6ccccc6c5)C(=O)[C@H]3N(CCCO)C(=O)[C@@H]4C12` (stereo not given in full), -2.38. As to `O=C1O[C@H](c2ccccc2)[C@H](c2ccccc2)N2[C@H]1[C@@H](C(=O)O)[C@]1(C(=O)Nc3ccc(C#CCCO)cc31)[C@H]2c1ccccc1OCCO`, the composite z-score is 0.627.

`COC(=O)[C@@]1(Cc2ccc(F)cc2)[C@H]2c3cc(C(=O)N4CCCC4)n(CCc4c[nH]c5ccccc45)c3C[C@H]2CN1C(=O)c1ccccc1` came in with a composite z-score of 0.246. Take `[N-]=[N+]=Nc1ccccc1C[C@]1(C(=O)N2CCOCC2)COC(c2ccc(OCCCO)cc2)=N1`: the composite z-score came out at 0.713. In the case of `C=CCN1C(=O)[C@]2(CCC(=O)OC(C)(C)C)N=C(c3ccc(OCCCO)cc3)O[C@@H]2c2ccccc21`, the composite z-score was found to be 0.401.

Molecule `O=C1OCCC=C[C@H]2OC34C=CCN(Cn5nnc6ccccc65)C(=O)[C@H]3N(CCCO)C(=O)[C@@H]4C12` (stereo not given in full) had a composite z-score of -0.173. As for `COCCOC(=O)N1C(=O)[C@@]2(c3ccccc31)[C@H](c1ccc(O)cc1)N1[C@H](c3ccccc3)[C@H](c3ccccc3)OC(=O)[C@H]1[C@@H]2C(=O)N1CCN(c2ncccn2)CC1`, the figure is 0.23; as for `Cc1ccc(S[C@]2(C(=O)NCC(F)(F)F)CC(=O)N(Cc3cc(C(F)(F)F)cc(C(F)(F)F)c3)[C@@H]2c2ccc(CO)cc2I)cc1`, 1.52; as for `C#CCN([C@@H](Cc1ccccc1)C(=O)OC)[C@@H](/C=C/C1CC1)[C@H](O)Cc1ccccc1`, 0.0218. Then `CC(C)C(CO)N1C(=O)[C@@H]2[C@H]3C(=O)OCC=C[C@H]3OC23C=CCN(c2ccc(Cl)cc2)C(=O)[C@@H]13` (stereo not given in full), with -0.61; and `COC(=O)[C@@]1(Cc2ccc(F)cc2)[C@H]2c3cc(C(=O)N4CCCC4)n(Cc4ccc(C)c(F)c4F)c3C[C@H]2CN1C(=O)c1ccccc1`, with -0.0621; and `COc1ccccc1CN1C(=O)c2ccccc2[C@](Cc2ccccc2I)(C(=O)O)[C@@H]1c1ccc(CO)cc1`, with 0.387. In turn, `COc1ccc([C@H]2OC[C@@H]3C[C@H](Cc4ccccc4)C(=O)N32)cc1` yielded a composite z-score of 0.7. Then `COCCOC(=O)N1C(=O)[C@@]2(c3cc(C#CC4(O)CCCCCC4)ccc31)[C@H](c1ccc(O)cc1)N1[C@H](c3ccccc3)[C@H](c3ccccc3)OC(=O)[C@H]1[C@@H]2C(=O)N1CCN(c2ncccn2)CC1`, with 0.837; and `CCCC1(C(=O)OC)C=C2C(=C(C)C(=O)C2C)CN1` (stereo not given), with -0.313. As for `COc1cc(NN2C(C(O)c3ccco3)C=CC3C(=O)N(C)C(=O)C32)cc(OC)c1OC` (stereo not given), the figure is 0.504. As for `CCCNC(=O)[C@@H]1c2ccccc2C(=O)N(Cc2ccc(OC(F)(F)F)cc2)[C@H]1c1ccc(CO)cc1`, the figure is -0.392; as for `C=CC[C@@H](OC(=O)Nc1ccc(OC)cc1)c1ccc(O)c(F)c1`, 0.141. Molecule `CCCC[C@@H](O)C1=C(COC)C[C@H]2C(=O)N(Cc3ccccc3)C(=O)[C@H]2[C@H]1CO` displayed a composite z-score of 0.0076.

Values taken from PubChem BioAssay.
